Source: PubChem
rCAG binder = molecules binding r(CAG) RNA repeats; actives 1.3% (n = 370,000); inhibition, % at 3 µM; AID 651821; r(CAG) RNA repeat, TO-PRO-1 dye displacement fluorescence;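 active means inhibition above the plate cutoff, the mean of all test compounds on that plate plus 3 SD, cut at about 35% in these data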;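 further: 0% = DMSO alone and 100% = 100 µM mitoxantrone as full dye displacement; higher means more dye released from RNA so lower well fluorescence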
DNMT1 block = inhibitors of human DNMT1 | P26358 | actives 0.83% (n = 360,000) | AID 588458 | DNMT1 molecular beacon, Hinp1I cleavage, fluorescence | inhibition (reported as % activation of signal), % at 10 µM; in the data active means inhibition above about 50%
UHRF1 binding = blocks human UHRF1 binding to methylated DNA; inhibition, % at 4.4 µM; actives 0.75% (n = 370,000); UHRF1 binding to methylated oligo, TR-FRET; in the data active means inhibition above about 21%;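 further: UHRF1 SRA domain binding a hemimethylated CpG hairpin DNA probe; 0% = median of test compound wells and 100% = reference inhibitor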
LEDGF integ inh = blocks HIV-1 LEDGF/p75-dependent DNA integration | actives 0.64% (n = 370,000) | inhibition, % at 3.7 µM | AID 743269 | TR-FRET IN-LEDGF/p75 DNA integration, Eu/Cy5;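 active means inhibition above the screen-wide mean plus 3 SD, cut at about 13% in these data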;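 further: signal is the Cy5 over europium emission ratio at 671 and 618 nm; 0% = plate median of compound wells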
PG9 Ab binder = PG9 antibody binding by small molecule | inhibition, % at 6.7 µM | TR-FRET gp120-PG9 antibody binding | actives 0.43% (n = 360,000); in the data active means inhibition above about 8.5%
MBD2 inh = blocks human MBD2 binding to methylated DNA; Q9UBB5; actives 0.31% (n = 370,000); inhibition, % at 4.4 µM; TR-FRET, MBD2 binding to methylated oligonucleotide; in the data active means inhibition above about 13%
rCAG binder conf = r(CAG) RNA repeat binding, confirmation; shares compounds with rCAG binder; TO-PRO-1 dye displacement fluorescence; inhibition, % at 3 µM; actives 70% (n = 4,300); AID 652065;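 active means inhibition above a per-plate cutoff, the mean inhibition of sample wells plus 3 SD, cut at about 35% in these data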;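 further: loss of TO-PRO-1 fluorescence as compound displaces dye from 1x1 AA loop RNA; 0% = DMSO only wells and 100% = 100 µM mitoxantrone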
dCAG dye counter = disrupts DNA CAG TO-PRO-1 complex, flagging rCAG hits; shares compounds with rCAG binder; d(CAG) DNA oligo TO-PRO-1 dye displacement, fluorescence; inhibition, % at 3 µM; actives 94% (n = 4,300);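 active means inhibition above its plate's cutoff, the mean test-well inhibition plus 3 SD, cut at about 4.8% in these data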;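 further: 0% = DNA dye mix with DMSO and 100% = 100 µM mitoxantrone; hits displace the dye from DNA and so lower well fluorescence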
An asterisk follows results filed as active. Rows were chosen to be rich in hits. Some 3.5% of all compounds tested hit in one or more screens of this group.

CCN(CC)S(=O)(=O)c1ccc(O)c(NC(=O)c2ccc(N3CCOCC3)c([N+](=O)[O-])c2)c1 was read as rCAG binder 53*, DNMT1 block -2, UHRF1 binding -1, LEDGF integ inh -4, PG9 Ab binder -3, MBD2 inh 1, rCAG binder conf 44* and dCAG dye counter 13*.
Screening O=C(O)CC(C(=O)O)N1C(=O)/C(=C/c2ccc(-c3nc4ccccc4s3)o2)SC1=S (configuration not stated) returned rCAG binder 62*, DNMT1 block 107*, UHRF1 binding 79*, LEDGF integ inh 53*, PG9 Ab binder -6, MBD2 inh 34*, rCAG binder conf 54* and dCAG dye counter 19*.
`Cc1cc(Cl)ccc1OC(C)C(=O)Nc1ccc(S(=O)(=O)Nc2cnc3ccccc3n2)cc1` (configuration not stated) gave rCAG binder 80*, DNMT1 block -8, UHRF1 binding 0, LEDGF integ inh 2, PG9 Ab binder -1, MBD2 inh -1, rCAG binder conf 90* and dCAG dye counter 57*.
For Cc1noc(NS(=O)(=O)c2ccc(NC(=O)c3cc(S(=O)(=O)N(C)c4ccccc4)ccc3Cl)cc2)c1C the results were rCAG binder 77*, DNMT1 block 0, UHRF1 binding -2, LEDGF integ inh 7, PG9 Ab binder -1, MBD2 inh -7, rCAG binder conf 76* and dCAG dye counter 41*.
For Cc1ccc(C)c(C(O)c2ncc(-c3cccc(C(F)(F)F)c3)[nH]2)c1 (configuration not stated) the results were rCAG binder -1, DNMT1 block 2, UHRF1 binding 1, LEDGF integ inh 0, PG9 Ab binder 0 and MBD2 inh -2.
Screening Cc1ccc(OCC(=O)Nc2ccc(C(=O)Nc3ccccc3C(=O)O)cc2)cc1C returned rCAG binder 51*, DNMT1 block -4, UHRF1 binding -1, LEDGF integ inh 0, PG9 Ab binder 0, MBD2 inh -2, rCAG binder conf 80* and dCAG dye counter 45*.
N#CC1=C(S)N(c2ccccc2)C(c2ccco2)NC1=O (configuration not stated) was read as rCAG binder 3, DNMT1 block 0, UHRF1 binding -2, LEDGF integ inh -3, PG9 Ab binder 3 and MBD2 inh -6.
Screening Cc1ccc(C(=O)Nc2ccc(F)cc2)o1 returned rCAG binder -1, DNMT1 block 1, UHRF1 binding 0, LEDGF integ inh -2, PG9 Ab binder -2 and MBD2 inh 0.
`CC(=O)c1cccc(NC(=O)c2ccccc2N(C)S(=O)(=O)c2ccc(C)cc2)c1` gave rCAG binder -4, DNMT1 block -1, UHRF1 binding 3, LEDGF integ inh 0, PG9 Ab binder 1 and MBD2 inh 2.
For COc1ccc(S(=O)(=O)NC(=O)C2(C)CCN2C(=O)Cc2ccc(C(C)(C)C)cc2)cc1 (configuration not stated) the results were rCAG binder 42*, DNMT1 block 2, UHRF1 binding -1, LEDGF integ inh 4, PG9 Ab binder -1, MBD2 inh -6, rCAG binder conf 25 and dCAG dye counter 4.8*.
Screening Cc1ccc(F)c(S(=O)(=O)NC(=O)C2(C)CCN2C(=O)c2ccc(C3CCCCC3)cc2)c1 (configuration not stated) returned rCAG binder 31, DNMT1 block 3, UHRF1 binding 1, LEDGF integ inh -1, PG9 Ab binder -2 and MBD2 inh 0.
Screening O=C(CSc1nc2ccccc2[nH]1)Nc1nc(-c2cccc(Br)c2)cs1 returned rCAG binder 58*, DNMT1 block 2, UHRF1 binding 18, LEDGF integ inh 13, PG9 Ab binder -1, MBD2 inh 8, rCAG binder conf 43* and dCAG dye counter 21*.
Screening CC(/C=C/c1ccco1)=N\NC(=O)c1cc(Cl)ccc1O returned rCAG binder 49*, DNMT1 block 49, UHRF1 binding -1, LEDGF integ inh 1, PG9 Ab binder -2, MBD2 inh 5, rCAG binder conf 37* and dCAG dye counter 16*.
